In PubChem BioAssay (NCATS):
Records with an inconclusive call do not appear. The source made the active and inactive calls. Unless noted, calls come from the whole dose curve; as a rule, active = well fitted curve in the direction sought with a large enough effect; inconclusive = small, poorly fitted or top-dose-only effect, or another doubt; inactive = no such curve, though single readings can be large; an effect the other way counts as inactive or inconclusive.

What was measured:
[1] = target: Cytochrome P450 3A4 (Homo sapiens) (UniProt P08684); test: qHTS Assay for Inhibitors and Substrates of Cytochrome P450 3A4 (AID 884); note: % is set by controls: 0 for no effect and ±100 for the full control effect; nearly all actives have a fitted effect of over 50% in size
Chain of Cytochrome P450 3A4 (Homo sapiens) (P08684 whole entry, looked up): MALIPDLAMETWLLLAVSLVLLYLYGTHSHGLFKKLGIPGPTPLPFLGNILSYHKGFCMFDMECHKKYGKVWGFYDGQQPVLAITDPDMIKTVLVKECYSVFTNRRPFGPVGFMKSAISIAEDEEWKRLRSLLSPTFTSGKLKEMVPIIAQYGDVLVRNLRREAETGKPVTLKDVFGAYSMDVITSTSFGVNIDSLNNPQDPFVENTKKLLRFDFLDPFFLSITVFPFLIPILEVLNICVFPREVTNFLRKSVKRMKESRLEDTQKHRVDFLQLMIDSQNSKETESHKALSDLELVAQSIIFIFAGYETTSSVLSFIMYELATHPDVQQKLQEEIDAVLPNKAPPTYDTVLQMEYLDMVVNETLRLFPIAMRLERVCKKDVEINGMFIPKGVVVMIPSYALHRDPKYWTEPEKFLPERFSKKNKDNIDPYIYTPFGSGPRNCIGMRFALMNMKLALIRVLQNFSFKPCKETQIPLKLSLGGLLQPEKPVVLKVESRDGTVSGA
Procedure, shortened: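 20 nM human CYP3A4 with 25 uM Luciferin-PPXE (at KM) in 200 mM KPO4, preincubated 10 min with compound; NADPH regeneration started a 60 min RT reaction. Luciferin detected by luminescence, normalized to 57 uM ketoconazole as full inhibition.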

[2] = Confirmation and Secondary Assay for Modulators of Hemoglobin Beta Chain Splicing at IVS2 654 locus (AID 910);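 note: per-well total GFP intensity by laser scanning cytometry after 2-day treatment; % of control where 0% means no effect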
Procedure, shortened: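 HeLa cells stably carrying EGFP interrupted by mutant beta-globin IVS2-654 intron (CMV-driven) were treated with compound for 2 days at 37C; corrected splicing was scored as total peak GFP intensity per well (488 nm excitation, 500-520 nm emission).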

[3] = Confirmation and Secondary Assay for Modulators of Hemoglobin Beta Chain Splicing at IVS2 705 locus (AID 930);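 note: HeLa cells stably expressing the EGFP-705 splicing reporter; GFP fluorescence per well restored by corrected splicing of the IVS2-705 intron in EGFP; % of control where 0% means no effect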
Procedure, shortened: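 First, HeLa EGFP-705 cells are seeded at 500/well in Optimem with 2% FCS and left overnight. Next, compound or DMSO is added for 2 days. Finally wells are laser-scanned and total peak GFP intensity scored.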

[4] = target: Luciferin 4-monooxygenase (Photinus pyralis) (UniProt P08659); test: Biochemical firefly luciferase enzyme assay for NPC (AID 624030);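 note: purified P. pyralis luciferase at 10 nM with luciferin and ATP substrate; 0% = DMSO and -100% = full luciferase inhibition by PTC124 control; nearly all actives have a fitted effect of over 70% in size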
Chain of Luciferin 4-monooxygenase (Photinus pyralis) (P08659 whole entry, looked up): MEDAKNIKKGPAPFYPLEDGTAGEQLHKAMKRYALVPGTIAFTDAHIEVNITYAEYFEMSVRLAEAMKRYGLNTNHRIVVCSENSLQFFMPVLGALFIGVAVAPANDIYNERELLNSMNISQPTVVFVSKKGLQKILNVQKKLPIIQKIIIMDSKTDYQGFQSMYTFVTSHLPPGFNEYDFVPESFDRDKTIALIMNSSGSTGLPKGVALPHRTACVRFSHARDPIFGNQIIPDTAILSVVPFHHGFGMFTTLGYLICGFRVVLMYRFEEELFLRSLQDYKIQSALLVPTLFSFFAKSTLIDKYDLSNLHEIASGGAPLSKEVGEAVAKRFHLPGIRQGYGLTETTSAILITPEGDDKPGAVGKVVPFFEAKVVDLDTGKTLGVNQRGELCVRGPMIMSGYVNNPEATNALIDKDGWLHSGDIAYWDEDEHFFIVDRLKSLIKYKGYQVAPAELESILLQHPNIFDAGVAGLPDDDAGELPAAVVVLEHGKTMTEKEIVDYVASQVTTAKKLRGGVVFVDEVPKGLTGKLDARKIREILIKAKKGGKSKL
Procedure, shortened: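 Counter-screen for direct inhibition of the luciferase enzyme by approved-drug library compounds, run at 10 nM enzyme in 50 mM Tris acetate (final). Luminescence was read within 5 min of enzyme-buffer addition and normalized to PTC124 versus DMSO (0%).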

[5] = S16 Schwann cell viability assay (CellTiter-Glo assay) (AID 624031);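 note: native untransfected S16 rat Schwann cells; plate controls were DMSO-treated cells for no effect and cell-free wells for full effect; nearly all actives have a fitted effect of over 70% in size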
Procedure, shortened: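 Counter-screen for cytotoxicity: parental S16 rat Schwann cells lacking the PMP22 reporters, treated 24 h with compound, viability from cellular ATP by CellTiter-Glo luminescence, normalized to DMSO (0%) and no-cell wells.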

[6] = S16 Schwann cell PMP22 intronic element firefly luciferase assay (AID 624032);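 note: plate controls were DMSO for no effect and PTC124 positive control mean for full effect; nearly all actives have a fitted effect of over 30% in size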
Procedure, shortened: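 Rat S16 Schwann cells stably carrying a PMP22 intronic element-driven Fluc reporter were seeded overnight, then exposed to compounds for 24 h at 37 °C. Luminescence was normalized to PTC124 (positive control) and DMSO (0% activity).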

[7] = S16 Schwann cell PMP22 intronic element beta-lactamase assay (AID 624044; calls by dose curve;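 note: 0% = DMSO and -100% = potassium clavulanate positive control; nearly all actives have a fitted effect of over 15% in size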)
Procedure, shortened: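 Rat S16 Schwann cells with beta-Lac driven by a PMP22 intronic element, compound-treated 24 h at 37 °C. LiveBLAzer FRET B/G read: 460 nm normalized to potassium clavulanate vs DMSO; 535 nm FRET as viability; concentration-effect curves classified.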

[8] = qHTS profiling for inhibitors of Plasmodium falciparum proliferation (AID 504749);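 note: 0% = DMSO vehicle and full inhibition = artemisinin control; nearly all actives have a fitted effect of over 60% in size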; settings: P. falciparum in erythrocytes, SYBR Green DNA, 72 h, at 28.7 µM (top of the series)
Procedure, shortened: (§1)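 P. falciparum-infected erythrocytes (0.3% parasitemia, 2.5% hematocrit final) were exposed to compounds for 72 h at 37 C in 5% CO2, then lysed with SYBR Green buffer overnight at room temperature; parasite DNA fluorescence was normalized to artemisinin and DMSO controls.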

3D7 = test: as above; settings: P. falciparum in erythrocytes, SYBR Green DNA, 72 h; series mostly up to 12.8 µM
Procedure, shortened: as §1

7G8 = test: as above; settings: P. falciparum in erythrocytes, SYBR Green DNA, 72 h; series mostly up to 12.8 µM
Procedure, shortened: as §1

AA1029 = test: as above; settings: P. falciparum in erythrocytes, SYBR Green DNA, 72 h; series mostly up to 12.8 µM
Procedure, shortened: as §1

AS120 = test: as above; settings: P. falciparum in erythrocytes, SYBR Green DNA, 72 h; series mostly up to 12.8 µM
Procedure, shortened: as §1

ATS189 = test: as above; settings: P. falciparum in erythrocytes, SYBR Green DNA, 72 h; series mostly up to 12.8 µM
Procedure, shortened: as §1

ATS95 = test: as above; settings: P. falciparum in erythrocytes, SYBR Green DNA, 72 h; series mostly up to 12.8 µM
Procedure, shortened: as §1

C2A = test: as above; settings: P. falciparum in erythrocytes, SYBR Green DNA, 72 h; series mostly up to 12.8 µM
Procedure, shortened: as §1

CP185 = test: as above; settings: P. falciparum in erythrocytes, SYBR Green DNA, 72 h; series mostly up to 12.8 µM
Procedure, shortened: as §1

CP191 = test: as above; settings: P. falciparum in erythrocytes, SYBR Green DNA, 72 h; series mostly up to 12.8 µM
Procedure, shortened: as §1

CP192 = test: as above; settings: P. falciparum in erythrocytes, SYBR Green DNA, 72 h; series mostly up to 12.8 µM
Procedure, shortened: as §1

CP194 = test: as above; settings: P. falciparum in erythrocytes, SYBR Green DNA, 72 h; series mostly up to 12.8 µM
Procedure, shortened: as §1

CP201 = test: as above; settings: P. falciparum in erythrocytes, SYBR Green DNA, 72 h; series mostly up to 12.8 µM
Procedure, shortened: as §1

CP203 = test: as above; settings: P. falciparum in erythrocytes, SYBR Green DNA, 72 h; series mostly up to 12.8 µM
Procedure, shortened: as §1

CP211 = test: as above; settings: P. falciparum in erythrocytes, SYBR Green DNA, 72 h; series mostly up to 12.8 µM
Procedure, shortened: as §1

CP215 = test: as above; settings: P. falciparum in erythrocytes, SYBR Green DNA, 72 h; series mostly up to 12.8 µM
Procedure, shortened: as §1

CP217 = test: as above; settings: P. falciparum in erythrocytes, SYBR Green DNA, 72 h; series mostly up to 12.8 µM
Procedure, shortened: as §1

CP237 = test: as above; settings: P. falciparum in erythrocytes, SYBR Green DNA, 72 h; series mostly up to 12.8 µM
Procedure, shortened: as §1

CP238 = test: as above; settings: P. falciparum in erythrocytes, SYBR Green DNA, 72 h; series mostly up to 12.8 µM
Procedure, shortened: as §1

CP247 = test: as above; settings: P. falciparum in erythrocytes, SYBR Green DNA, 72 h; series mostly up to 12.8 µM
Procedure, shortened: as §1

CP250 = test: as above; settings: P. falciparum in erythrocytes, SYBR Green DNA, 72 h; series mostly up to 12.8 µM
Procedure, shortened: as §1

CP252 = test: as above; settings: P. falciparum in erythrocytes, SYBR Green DNA, 72 h; series mostly up to 12.8 µM
Procedure, shortened: as §1

CP256 = test: as above; settings: P. falciparum in erythrocytes, SYBR Green DNA, 72 h; series mostly up to 12.8 µM
Procedure, shortened: as §1

CP260 = test: as above; settings: P. falciparum in erythrocytes, SYBR Green DNA, 72 h; series mostly up to 12.8 µM
Procedure, shortened: as §1

CP262 = test: as above; settings: P. falciparum in erythrocytes, SYBR Green DNA, 72 h; series mostly up to 12.8 µM
Procedure, shortened: as §1

CP265 = test: as above; settings: P. falciparum in erythrocytes, SYBR Green DNA, 72 h; series mostly up to 12.8 µM
Procedure, shortened: as §1

CP266 = test: as above; settings: P. falciparum in erythrocytes, SYBR Green DNA, 72 h; series mostly up to 12.8 µM
Procedure, shortened: as §1

CP268 = test: as above; settings: P. falciparum in erythrocytes, SYBR Green DNA, 72 h; series mostly up to 12.8 µM
Procedure, shortened: as §1

CP269 = test: as above; settings: P. falciparum in erythrocytes, SYBR Green DNA, 72 h; series mostly up to 12.8 µM
Procedure, shortened: as §1

CP286 = test: as above; settings: P. falciparum in erythrocytes, SYBR Green DNA, 72 h; series mostly up to 12.8 µM
Procedure, shortened: as §1

CP297 = test: as above; settings: P. falciparum in erythrocytes, SYBR Green DNA, 72 h; series mostly up to 12.8 µM
Procedure, shortened: as §1

CP305 = test: as above; settings: P. falciparum in erythrocytes, SYBR Green DNA, 72 h; series mostly up to 12.8 µM
Procedure, shortened: as §1

CP315 = test: as above; settings: P. falciparum in erythrocytes, SYBR Green DNA, 72 h; series mostly up to 12.8 µM
Procedure, shortened: as §1

CP325 = test: as above; settings: P. falciparum in erythrocytes, SYBR Green DNA, 72 h; series mostly up to 12.8 µM
Procedure, shortened: as §1

CP329 = test: as above; settings: P. falciparum in erythrocytes, SYBR Green DNA, 72 h; series mostly up to 12.8 µM
Procedure, shortened: as §1

CP335 = test: as above; settings: P. falciparum in erythrocytes, SYBR Green DNA, 72 h; series mostly up to 12.8 µM
Procedure, shortened: as §1

DFO2036 = test: as above; settings: P. falciparum in erythrocytes, SYBR Green DNA, 72 h; series mostly up to 12.8 µM
Procedure, shortened: as §1

DIV14 = test: as above; settings: P. falciparum in erythrocytes, SYBR Green DNA, 72 h; series mostly up to 12.8 µM
Procedure, shortened: as §1

DIV17 = test: as above; settings: P. falciparum in erythrocytes, SYBR Green DNA, 72 h; series mostly up to 12.8 µM
Procedure, shortened: as §1

DIV30 = test: as above; settings: P. falciparum in erythrocytes, SYBR Green DNA, 72 h; series mostly up to 12.8 µM
Procedure, shortened: as §1

Dd2 = test: as above; settings: P. falciparum in erythrocytes, SYBR Green DNA, 72 h; series mostly up to 12.8 µM
Procedure, shortened: as §1

ECU = test: as above; settings: P. falciparum in erythrocytes, SYBR Green DNA, 72 h; series mostly up to 12.8 µM
Procedure, shortened: as §1

FAB9 = test: as above; settings: P. falciparum in erythrocytes, SYBR Green DNA, 72 h; series mostly up to 12.8 µM
Procedure, shortened: as §1

GB4 = test: as above; settings: P. falciparum in erythrocytes, SYBR Green DNA, 72 h; series mostly up to 12.8 µM
Procedure, shortened: as §1

HB3 = test: as above; settings: P. falciparum in erythrocytes, SYBR Green DNA, 72 h; series mostly up to 12.8 µM
Procedure, shortened: as §1

ICS = test: as above; settings: P. falciparum in erythrocytes, SYBR Green DNA, 72 h; series mostly up to 12.8 µM
Procedure, shortened: as §1

JCK = test: as above; settings: P. falciparum in erythrocytes, SYBR Green DNA, 72 h; series mostly up to 12.8 µM
Procedure, shortened: as §1

N140 = test: as above; settings: P. falciparum in erythrocytes, SYBR Green DNA, 72 h; series mostly up to 12.8 µM
Procedure, shortened: as §1

P93_24 = test: as above; settings: P. falciparum in erythrocytes, SYBR Green DNA, 72 h; series mostly up to 12.8 µM
Procedure, shortened: as §1

P94_40 = test: as above; settings: P. falciparum in erythrocytes, SYBR Green DNA, 72 h; series mostly up to 12.8 µM
Procedure, shortened: as §1

PAD = test: as above; settings: P. falciparum in erythrocytes, SYBR Green DNA, 72 h; series mostly up to 12.8 µM
Procedure, shortened: as §1

PC15 = test: as above; settings: P. falciparum in erythrocytes, SYBR Green DNA, 72 h; series mostly up to 12.8 µM
Procedure, shortened: as §1

PC26 = test: as above; settings: P. falciparum in erythrocytes, SYBR Green DNA, 72 h; series mostly up to 12.8 µM
Procedure, shortened: as §1

PC49 = test: as above; settings: P. falciparum in erythrocytes, SYBR Green DNA, 72 h; series mostly up to 12.8 µM
Procedure, shortened: as §1

SC27B = test: as above; settings: P. falciparum in erythrocytes, SYBR Green DNA, 72 h; series mostly up to 12.8 µM
Procedure, shortened: as §1

TAB109 = test: as above; settings: P. falciparum in erythrocytes, SYBR Green DNA, 72 h; series mostly up to 12.8 µM
Procedure, shortened: as §1

TAB113 = test: as above; settings: P. falciparum in erythrocytes, SYBR Green DNA, 72 h; series mostly up to 12.8 µM
Procedure, shortened: as §1

TAB165 = test: as above; settings: P. falciparum in erythrocytes, SYBR Green DNA, 72 h; series mostly up to 12.8 µM
Procedure, shortened: as §1

COc1ccc(-c2cc(=O)c3c(O)cc(O[C@H]4OC(COC5OC(C)C(O)C(O)[C@H]5O)C(O)C(O)C4O)cc3o2)cc1O (stereo partly specified)
inactive: Potency [1] | Potency [2] | Potency [3] | Potency [4] | outcome [5] | Potency [6] | Potency [7] | activity, negative = inhibition ([8]; parasite line A) 15% | activity, negative = inhibition ([8]; parasite line B) 23.4% | Potency (3D7) | Potency (7G8) | Potency (AA1029) | Potency (AS120) | Potency (ATS189) | Potency (ATS95) | Potency (C2A) | Potency (CP185) | Potency (CP191) | Potency (CP192) | Potency (CP194) | Potency (CP201) | Potency (CP203) | Potency (CP211) | Potency (CP215) | Potency (CP217) | Potency (CP237) | Potency (CP238) | Potency (CP247) | Potency (CP250) | Potency (CP252) | Potency (CP256) | Potency (CP260) | Potency (CP262) | Potency (CP265) | Potency (CP266) | Potency (CP268) | Potency (CP269) | Potency (CP286) | Potency (CP297) | Potency (CP305) | Potency (CP315) | Potency (CP325) | Potency (CP329) | Potency (CP335) | Potency (DFO2036) | Potency (DIV14) | Potency (DIV17) | Potency (DIV30) | Potency (Dd2) | Potency (ECU) | Potency (FAB9) | Potency (GB4) | Potency (HB3) | Potency (ICS) | Potency (JCK) | Potency (N140) | Potency (P93_24) | Potency (P94_40) | Potency (PAD) | Potency (PC15) | Potency (PC26) | Potency (PC49) | Potency (SC27B) | Potency (TAB109) | Potency (TAB113) | Potency (TAB165)
